Each structure is given as a SMILES string. Records with an inconclusive call do not appear. Active and inactive are the calls of the source. How the source made its calls: active means hit-call score of the fitted dose curve at least 0.9, where 1 is the maximum; inconclusive means response in the unintended direction; inactive means score below 0.9.

A word on the AC50: it is the midpoint of the concentration-response curve, whichever way the signal moves.

The target in this experiment is Hepatocyte nuclear factor 4-alpha (Homo sapiens) (UniProt P41235). The experiment can be described thus: ATG_HNF4a_TRANS: Attagene TRANS-FACTORIAL HepG2 Assay for human Hepatocyte Nuclear Factor 4 alpha (HNF4a) (AID 2282982). Particulars: HepG2 HNF4a transactivation reporter, mRNA readout. Here is the method: ATG_TRANS is a cell-based, multiplexed-readout assay that uses HepG2, a human liver cell line, with measurements taken at 24 hours after chemical dosing in a 24-well plate.ATG_HNF4a_TRANS is one of 30 assay component(s) measured or calculated from the ATG_TRANS assay. It is designed to make measurements of mRNA induction, a form of inducible reporter, as detected with fluorescence intensity signals by Reverse transcription polymerase chain reaction (RT-PCR) and Capillary electrophoresis technology.Data from the assay component ATG_HNF4a_TRANS was analyzed into 1 assay endpoint. This assay endpoint, ATG_HNF4a_TRANS, was analyzed in the positive analysis fitting direction relative to DMSO as the negative control and baseline of activity. Using a type of inducible reporter, measures of mRNA for gain-of-signal activity can be used to understand the reporter gene at the transcription factor-level as they relate to the gene HNF4A. Furthermore, this assay endpoint can be referred to as a primary readout, because this assay has produced multiple assay endpoints where this one serves a reporter gene function. To generalize the intended target to other relatable targets, this assay endpoint is annotated to the nuclear receptor intended target family, where the subfamily is orphan.
Hepatocyte nuclear factor 4-alpha (Homo sapiens), sequence (P41235 whole entry, looked up): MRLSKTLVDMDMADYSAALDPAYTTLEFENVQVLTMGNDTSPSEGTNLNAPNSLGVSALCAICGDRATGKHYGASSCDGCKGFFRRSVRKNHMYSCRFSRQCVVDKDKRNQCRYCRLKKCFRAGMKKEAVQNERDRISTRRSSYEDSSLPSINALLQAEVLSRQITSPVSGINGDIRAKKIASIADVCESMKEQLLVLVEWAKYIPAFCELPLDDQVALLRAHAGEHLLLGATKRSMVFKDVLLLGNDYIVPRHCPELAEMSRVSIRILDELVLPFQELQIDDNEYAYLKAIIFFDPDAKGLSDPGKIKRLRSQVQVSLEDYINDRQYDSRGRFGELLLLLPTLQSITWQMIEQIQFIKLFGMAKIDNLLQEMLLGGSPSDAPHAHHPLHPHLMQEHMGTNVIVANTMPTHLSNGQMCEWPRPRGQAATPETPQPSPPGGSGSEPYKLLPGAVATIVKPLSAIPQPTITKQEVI
Human liver HepG2 cells are transiently transfected with multiple reporter transcription units (MRTUs) in 6-well plates using FuGene 6 reagent (Roche; 3 ml FuGene/1 mg DNA). The MRTU constructs are regulated by a cis-regulating element (promoter). […] A major difference between the CIS and TRANS system is that in CIS activities of endogenous TFs are measured, whereas the TRANS assay evaluates changes in activities of exogenous, chimeric NR-Gal4 proteins. […] At the end of 24 hour incubation, total RNA was isolated using TriZol reagent (Invitrogen). The isolated RNA is then reverse-transcribed using oligo(dT) primer and Mo-MLV reverse transcriptase (Invitrogen) with DNAse I (Ambion) treatment for 30 min. The one-tenth of the produced cDNA was amplified by PCR using Taq DNA polymerase (Invitrogen) and two reporter sequence-specific primers. The PCR products were fluorescently labeled by primer extension with 6-arboxyfluorescein (6-FAM) 5'-labeled reporter sequence-specific primer (2 min at 95 C, 20 s at 68 C and 10 min at 72 C) and these products were digested with 5U of HpaI (New England Biolabs) for 2h at 37 C. The fragments were purified using Qiaquick PCR columns (Qiagen), analyzed on an ABI 3130xL genetic analyzer (Applied Biosystems) with peak positions identified by using a set of X-rhodamine (ROX)-labeled MapMarker1000 molecular weight standards (BioVentures). The raw capillary electrophoresis data was processed using Attagraph software (Attagene).
Take `Nc1ncnc2nc[nH]c12`: the molecule was classed as inactive.
As for `CCOC(=O)c1ccc(C)cc1`, the molecule was called inactive.
Still for that read-out and setting: the value for `CCCCCC1=CCCC1=O` was “inactive”; that for `Cc1c[nH]c(=O)[nH]c1=O` was “inactive”; that for `CC(=O)CC(=O)Nc1ccccc1C` was “inactive”.
`N=C1C=CC(=C(c2ccc(N)cc2)c2ccc(N)cc2)C=C1`: the AC50 was 129 µM (active).
As to `CCC(C)c1ccccc1` (stereo not given), the molecule was classed as inactive.
The same measure, in the same setting: the value for `CC(C)CC(=O)OCc1ccccc1` was “inactive”.
The same measure, in the same setting: for `Nc1nc(N)nc(-c2ccccc2)n1` the value was “inactive”.
Still for that read-out and setting: for `C=C(C)C(=O)OCC(O)COc1ccc(C(C)(C)c2ccc(OCC(O)COC(=O)C(=C)C)cc2)cc1` (stereo not given) the value was “inactive”; for `CC(C)(CO)C(O)C(=O)NCCCO` (stereo not given), “inactive”.
`NNS(=O)(=O)c1ccc(Oc2ccc(S(=O)(=O)NN)cc2)cc1`: the molecule was classed as inactive.
Same read-out and setting: the value for `CCOc1ccc(NC(N)=O)cc1` was “inactive”; that for `CCCCC1CCC(=O)O1` (stereo not given) was “inactive”; that for `CC(Cl)COP(=O)(OCC(C)Cl)OCC(C)Cl` (stereo not given) was “inactive”.
On the same count and under the same terms, the value for `O=C(Oc1ccccc1)c1ccccc1C(=O)Oc1ccccc1` was “inactive”; that for `CN1CCN(C)CC1` was “inactive”; that for `CC(C)CO` was “inactive”.
As to `CN(C)c1ccc2nc3ccc(=[N+](C)C)cc-3sc2c1`, the molecule was called inactive.
`CCCCC/C=C\C/C=C\CCCCCCCC(=O)O`: the molecule was called inactive.
Same read-out and setting: the value for `O=C(Cl)c1c(Cl)c(Cl)c(C(=O)Cl)c(Cl)c1Cl` was “inactive”.
Same read-out and setting: for `CCCCC1C(=O)N(c2ccccc2)N(c2ccccc2)C1=O` the value was “inactive”; for `C=CCNCC=C`, “inactive”; for `O=S(=O)(O)c1ccc(N=Nc2c(O)ccc3ccccc23)cc1`, “inactive”.
On the same count and under the same terms, for `C/C=C/C=C/CCCCCCCO` the value was “inactive”; for `COc1ccc(-c2coc3cc(O)cc(O)c3c2=O)cc1`, “inactive”; for `CC(=O)OCCc1ccccc1`, “inactive”.
For `C=CC(=O)OCCCCCCOC(=O)C=C`, the call was inactive.
Same read-out and setting: for `CCOC(=O)/C=C\C(=O)OCC` the value was “inactive”; for `CCOC(=O)OC(=O)OCC`, “inactive”.
On the same count and under the same terms, for `N#Cc1ccc(C2CCCc3cncn32)cc1` (stereo not given) the value was “inactive”.
The same measure, in the same setting: for `COC(OC)(C(=O)c1ccccc1)c1ccccc1` the value was “inactive”; for `Clc1cccnc1`, “inactive”.
For the molecule `NC(=O)Nc1ccccc1`, the outcome was inactive.
For `CCC1(C)C(=O)N(Cl)C(=O)N1Cl` (stereo not given), the outcome was inactive.
On to `CCc1cccc(C)c1N(C(=O)CS(=O)(=O)O)C(C)COC` (stereo not given), for which the call was inactive.
Still for that read-out and setting: for `COc1cc(O)c(C(=O)c2ccccc2)cc1S(=O)(=O)O` the value was “inactive”; for `CC1=CC=C(C(C)C)CC1`, “inactive”; for `c1ccc2c(c1)[nH]c1ccccc12`, “inactive”.
On to `CC(C=O)c1ccccc1` (stereo not given), for which the molecule was called inactive.

Source of the values: PubChem BioAssay (EPA / NIEHS).
